Compound activity as filed in PubChem.
Shown are actives, neighbours in structure and some others; about 1.4% of the full set was active somewhere.
MBD2 inh – inhibitors of MBD2 binding to methylated DNA, primary screen, biochemical, TR-FRET, DNA-binding domain, human. Methyl-CpG-binding domain protein 2 (Homo sapiens), Q9UBB5. MBD2 binding to methylated oligonucleotide. inhibition, % at 4.4 µM. 0.31% of 370,000 active. AID 686964, 2013; in the data active means inhibition above about 13%
Target sequence (Q9UBB5 whole entry, looked up, the tested form may be a part): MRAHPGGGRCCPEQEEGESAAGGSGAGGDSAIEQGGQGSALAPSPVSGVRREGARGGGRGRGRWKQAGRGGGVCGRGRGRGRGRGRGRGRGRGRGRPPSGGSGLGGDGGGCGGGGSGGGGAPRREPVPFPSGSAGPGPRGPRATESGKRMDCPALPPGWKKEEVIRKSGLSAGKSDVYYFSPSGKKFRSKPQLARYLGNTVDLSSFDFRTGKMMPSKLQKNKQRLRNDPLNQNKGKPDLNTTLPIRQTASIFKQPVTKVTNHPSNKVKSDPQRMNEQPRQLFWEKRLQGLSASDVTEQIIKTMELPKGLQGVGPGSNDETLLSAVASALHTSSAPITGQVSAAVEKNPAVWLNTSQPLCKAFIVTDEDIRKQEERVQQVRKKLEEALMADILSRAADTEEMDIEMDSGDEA
UHRF1 binding – UHRF1 methylated DNA binding inhibitors, primary screen, counter-screen for MBD2 inhibitor project, biochemical, TR-FRET, human UHRF1, single concentration. 0.75% of 370,000 active. E3 ubiquitin-protein ligase UHRF1 (Homo sapiens), Q96T88. AID 687016, 2013. inhibition, % at 4.4 µM. UHRF1 binding to methylated oligo; in the data active means inhibition above about 21%;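 further: UHRF1 SRA domain binding a hemimethylated CpG hairpin DNA probe; 0% = median of test compound wells and 100% = reference inhibitor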
CASP6 VEID inh – human caspase-6 inhibitors, primary screen, biochemical, VEID-R110 fluorescence, single point, set 2 | 0.53% of 350,000 active | purified caspase-6, Z-VEID-R110 cleavage fluorescence | P55212 | inhibition, % at 12.5 µM | AID 686996, 2013;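 active means mean inhibition across replicates at least about 35%, with every replicate also reaching that limit, limit read from the data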;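 further: 0% = median of neutral control wells and 100% = no fluorescence left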
LEDGF integ inh – blockers of LEDGF/p75-dependent integrase strand transfer – biochemical, TR-FRET, high throughput, primary screen; TR-FRET IN-LEDGF/p75 DNA integration, Eu/Cy5; inhibition, % at 3.7 µM; 0.64% of 370,000 active; AID 743269, 2014;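 active means inhibition above the screen-wide mean plus 3 SD, cut at about 13% in these data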;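 further: signal is the Cy5 over europium emission ratio at 671 and 618 nm; 0% = plate median of compound wells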
* marks the source's active call; other numbers are inactive results; · = no result shown.

SMILES | MBD2 inh | UHRF1 binding | CASP6 VEID inh | LEDGF integ inh
O=C(c1ccc(F)cc1)N1CCN(Cc2ccccc2)CC1 | -4 | 0 | -1 | 0
COc1ccccc1N1CCN(C(=O)CNC(=O)Cn2cnc3sc(C)c(C)c3c2=O)CC1 | 1 | 5 | -1 | 1
CC(=O)c1cnc(-c2cccc(Cl)c2)s1 | 5 | 37* | 3 | -2
COc1ccc(NC(=O)N(C)C[C@@H]2OCCCC[C@@H](C)Oc3ccc(NS(=O)(=O)c4ccc(C)cc4)cc3C(=O)N([C@@H](C)CO)C[C@H]2C)cc1 | · | · | -2 | ·
CNC[C@H]1OCCCC[C@H](C)Oc2ccc(N(C)C)cc2C(=O)N([C@@H](C)CO)C[C@@H]1C | · | · | 2 | ·
C[C@H](CO)N1C[C@H](C)[C@@H](CN(C)C(=O)Nc2cccc3ccccc23)Oc2ccc(NS(=O)(=O)c3ccc(F)cc3)cc2CC1=O | · | · | -1 | ·
Cc1ccc(CNCc2cccnc2)s1 | -1 | 26* | 0 | -2
CC(=O)Nc1ccc(NC(=O)C2Cc3c(-c4ccc5c(c4)OCO5)ccnc3O2)cc1 (configuration not stated) | 1 | 0 | 0 | 1
C[C@@H]1CN([C@H](C)CO)C(=O)c2cc(NC(=O)c3ccncc3)ccc2O[C@@H](C)CCCCO[C@H]1CN(C)S(=O)(=O)c1cn(C)cn1 | · | · | -1 | ·
CCN(CC)c1ccc(N=Cc2ccccc2[N+](=O)[O-])cc1 | -9 | -4 | -3 | 15*
O=C(N/N=C/c1ccc(Cl)cc1)C(=O)N1CCCCCC1 | 0 | 27* | -4 | 0
O=C(C[C@H]1CC[C@H]2NC[C@@H](O)COC[C@@H]2O1)NC1Cc2ccccc2C1 | · | · | 1 | ·
COc1cc(-c2c(C(=O)c3ccccc3)[nH]c(N)c2C(N)=O)ccc1F | 1 | 95* | 1 | 2
Cc1cc(C)c(S(=O)(=O)/N=C2\C=C(Nc3ccc(C(=O)O)cc3)C(=O)c3ccccc32)c(C)c1 | -3 | 8 | -3 | 43*
CC(C)NC(=O)CSc1nc2ccccc2n1CC(=O)N(C(C)C)C(C)C | 7 | 5 | -4 | 3
C/C(=N\NC(=O)c1ccccc1O)c1ccc(NC(=O)Cc2ccccc2)cc1 | -4 | -2 | 36* | 0
COCC(=O)N(C)C[C@@H]1Oc2cc(-c3ccc(F)cc3)ccc2S(=O)(=O)N([C@@H](C)CO)C[C@H]1C | · | · | 0 | ·
C=CCOc1cccn2c(N(C=O)Cc3ccccc3)c(CC)nc12 | 3 | 0 | 37* | -3
O=C(CCc1ccco1)CCc1ccco1 | 6 | 14 | 76* | 1
Cc1noc(C)c1S(=O)(=O)Nc1ccc(C(=O)NC2CCCCCC2)cc1 | 11 | 21* | · | 7
CCOCCCNC(=S)N1CCC(NC(=O)c2ccco2)CC1 | 2 | 5 | 0 | 3
COc1ccc([N+](=O)[O-])cc1NC(=O)C(C)Sc1nc(C)c(C)c(C)n1 (configuration not stated) | -1 | 61* | · | 3
Cc1ccc(NC(=S)NCC2CCN(C(C)c3ccccc3)C2)cc1C (configuration not stated) | 1 | 23* | -15 | 1
CCCCn1nnnc1C1(C)CCC(=O)N1CCc1ccc(O)cc1 (configuration not stated) | 7 | 3 | -2 | 0
COC(=O)C1=C(C)NC(=S)NC1c1ccc(-c2ccccc2C(=O)OC)o1 (configuration not stated) | 4 | 22* | 7 | 1
SMILES | MBD2 inh | UHRF1 binding | CASP6 VEID inh | LEDGF integ inh
COc1cc(NC(=O)[C@H]2O[C@@H](n3ccc(N)nc3=O)[C@H](O)[C@@H]2O)cc(OC)c1OC | 4 | 43* | 1 | -2
O=C(CCN1CCCCC1)NCC[C@@H]1CC[C@H](NC(=O)c2ccc(F)cc2)[C@H](CO)O1 | · | · | -3 | ·
CCCNC(=O)C[C@@H]1CC[C@@H]2[C@@H](COc3ccc(NC(=O)Nc4ccccc4F)cc3C(=O)N2C)O1 | · | · | 2 | ·
Cc1onc(NC(=O)NC(=O)c2c(Cl)cccc2Cl)c1Br | 7 | 2 | -1 | -5
CN(C)C(=O)c1cccc(-c2ccc([C@@H]3[C@H]4CN(S(C)(=O)=O)CCCCN4[C@H]3CO)cc2)c1 | · | · | 0 | ·
C[C@H](CO)N1C[C@H](C)[C@H](CN(C)C)Oc2ccc(N(C)C)cc2CC1=O | · | · | 0 | ·
OC(C#CCN1CCCC1)(c1ccccc1)c1cccnc1 (configuration not stated) | 10 | 21* | -1 | 3
COC(=O)c1cn(C(=O)c2ccccc2Cl)c2ccccc12 | 0 | 25* | 1 | 0
O=C(C[C@H]1CC[C@@H]2[C@H](COC[C@H](O)CN2Cc2cocn2)O1)NCc1cccc(F)c1 | · | · | -1 | ·
O=S(=O)(c1ccc2nc(Nc3ccccc3)ccc2c1)N1CCCCC1 | 11 | 23* | -1 | -2
COc1cccc2c1C(=O)c1c(O)c3c(c(O)c1C2=O)CC(O)(C(C)=O)CC3OC1CC(O)C(O)C(C)O1 (configuration not stated) | 78* | 81* | -56 | -3
O=C(NC1CC2CCC(C1)N2Cc1ccccc1)c1ccccc1Br (configuration not stated) | -5 | -1 | 39* | 0
COc1cc(C(=O)OC2CCCCC2=O)cc(OC)c1C (configuration not stated) | 7 | 23* | · | -4
O=C(O)c1ccc(N2C(=O)c3cccc4cccc(c34)C2=O)cc1 | -2 | 0 | -1 | -3
C/C(=N\NC(=O)c1sccc1-n1cccc1)c1cccs1 | 2 | 41* | · | -7
COc1cccc(CN2CCc3[nH]c(=S)[nH]c(=O)c3C2)c1 | 2 | -2 | 41* | -1
COc1ccc(S(=O)(=O)Nc2ccc3c(c2)CC(=O)N([C@@H](C)CO)C[C@H](C)[C@@H](CN(C)C(=O)NC(C)C)O3)cc1 | · | · | 2 | ·
Cc1cccc(C(=O)NNC(=O)c2ccc(Br)cc2)c1 | 11 | 21* | -1 | -1
COc1cc(C(=O)NC2CCN(C)CC2)ccc1Nc1ncc2c(n1)N(Cc1ccccc1)CCC(=O)N2C | -3 | -2 | -64 | -2
Cc1ccccc1N1CCN(C2CCCN(C(=O)c3csc(C(C)C)n3)C2)CC1 (configuration not stated) | 0 | 1 | 2 | 15*
COc1ccc(CN(C)C[C@@H]2OCCCC[C@@H](C)Oc3ccc(NS(=O)(=O)c4c(C)noc4C)cc3C(=O)N([C@@H](C)CO)C[C@@H]2C)cc1 | · | · | 2 | ·
CCOc1ccc(CCNC(=O)C2CC(C)=CCC2C(=O)O)cc1OCC (configuration not stated) | -6 | 0 | 36* | 1
COc1cccc(NS(=O)(=O)c2ccc3c(c2)CCCN3C(C)=O)c1 | 11 | 4 | 4 | -4
CC(=O)c1ccc(-c2cnc3c(NC=O)cc(-c4ccc(S(C)(=O)=O)cc4)cn23)cc1 | -3 | -4 | 0 | 2
Cc1cccn2c(=O)c3cc(C(=O)NC4CCCC4)n(C)c3nc12 | -2 | -2 | -2 | 2
COc1ccc(CNC(=O)C2CCN(c3nnc(N4CCCC4=O)s3)CC2)cc1 | 3 | 22* | -1 | 3
